Source: PubChem BioAssay
dFosB activator – enhances mouse delta FosB homodimer DNA binding; activation, % at 25 µM; P13346; purified delta FosB, TAMRA-CDK5 oligo fluorescence polarization; percent of positive-control signal above neutral wells; AID 493131; 0.99% of 340,000 active;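 active = mean activation above about 17%, with every replicate also reaching it, limit read from the data, passing the limit was not always enough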
Target sequence (P13346 whole entry, looked up): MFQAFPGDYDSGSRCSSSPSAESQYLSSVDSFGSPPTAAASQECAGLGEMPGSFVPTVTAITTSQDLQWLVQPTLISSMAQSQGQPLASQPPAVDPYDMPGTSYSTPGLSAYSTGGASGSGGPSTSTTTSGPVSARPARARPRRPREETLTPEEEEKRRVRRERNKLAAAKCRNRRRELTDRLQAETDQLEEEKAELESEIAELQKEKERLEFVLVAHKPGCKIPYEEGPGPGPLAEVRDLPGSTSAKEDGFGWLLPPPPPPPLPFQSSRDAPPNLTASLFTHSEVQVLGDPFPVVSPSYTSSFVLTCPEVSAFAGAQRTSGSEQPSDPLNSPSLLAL
FGF22 binding-1 – shifts melting point of recombinant human FGF22 | recombinant FGF22 thermal shift, SYPRO orange fluorescence; percent of sucrose octasulfate shift, DMSO zero | activity (Tm shift, normalised), % at 9.99 µM | 1.5% of 340,000 active | AID 651658;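 active = mean Tm shift, scaled 0 neutral to 100 positive control, at about 1.3% or above, every replicate too, limit read from the data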
PglD DTNB – inhibitors of Campylobacter jejuni PglD acetyltransferase; purified PglD enzyme, DTNB colorimetric CoA detection; inhibition, % at 12.5 µM; 0.098% of 360,000 active; AID 602405; in the data active = inhibition above about 16%, passing the limit was not always enough
PvdQ inh – P. aeruginosa PvdQ acylase inhibition; purified PvdQ acylase, fluorescence plate reader; inhibition, % at 10 µM; 0.063% of 340,000 active; in the data active = inhibition above about 30%, passing the limit was not always enough;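 note: 0% = vehicle neutral wells and 100% = reference inhibitor wells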
SIRT5 block – inhibitors of human sirtuin-5 desuccinylase; Purified SirT5, succinyl-peptide AMC, trypsin-coupled fluorescence; inhibition, % at 15 µM; 1.1% of 330,000 active; AID 652115; in the data active = inhibition above about 15%
CDK5 p35 inh – blocks human CDK5/p35 kinase activity | 0.01% of 330,000 active | inhibition, % at 10 µM | Q00535+Q15078 | Recombinant CDK5/p35, ADP-Glo luminescence, 60 min;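 active = highest replicate inhibition of at least 50% and at least 75% of replicates reaching 50%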;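 note: plate controls were DMSO neutral control for no effect and GW8510 at 10 µM for full effect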
FGF22 binding-2 – binds human FGF22 shifting its melting temperature; shares compounds with FGF22 binding-1; recombinant FGF22 thermal shift, SYPRO orange fluorescence; thermal shift activity, °C (ΔTm) at 38 µM; 2% of 1,000 active; AID 720646;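 active = fitted rise in melting shift crosses a set limit at or below the top valid dose tested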
FGF22 TSA DP – binders of human FGF22 by thermal shift. Thermal shift assay, SYPRO orange, melting temperature shift. AID 743017. shares compounds with FGF22 binding-1. 50 tested, under 10 active. Tm shift (activity), % at 38 µM;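 active = compounds whose fitted dose curve of melting temperature shift rises past a set threshold within the tested doses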
SYPRO no-protein – counter-screen for FGF22 binders: compound-only thermal shift, no protein; shares compounds with FGF22 binding-1; compound-only SYPRO orange thermal shift counter-screen; AC50, µM (doses to about 38 µM); 2% of 1,000 active; AID 743019;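 active = rising signal whose fitted curve reaches the 0.54 level within the top valid dose, showing a melting point, actives reach about 13 µM in these data; inactive = the rest, including activity in the opposite direction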; note: value is where the raw curve crosses a fixed level and not half-maximal
The depositor's hits bear a star; i = inactive; / = no result given; [ ] = dose if it differs, or a comment. Shown are actives, neighbours in structure and some others; about 2.8% of the full set was active somewhere.

SMILES	dFosB activator	FGF22 binding-1	PglD DTNB	PvdQ inh	SIRT5 block	CDK5 p35 inh	FGF22 binding-2	SYPRO no-protein	others
O=C(N/N=C/c1c[nH]c2ccccc12)c1cccc(Cl)c1	0	2.8*	-1	4	2	1	/	i	FGF22 TSA DP=0
O=C(COC(=O)c1cccnc1Cl)NCCc1ccccc1	-3	0	-6	-15	1	0	/	/
Cc1cccc(S(=O)(=O)N2C[C@H](O)COC[C@@H]3O[C@@H](CC(=O)NCCCN4CCOCC4)CC[C@H]32)c1	/	0	-2	/	3	/	/	/
COc1ccc(CN(C)C[C@@H]2OCCCC[C@H](C)Oc3ccc(NS(=O)(=O)c4c(C)noc4C)cc3C(=O)N([C@@H](C)CO)C[C@H]2C)cc1	/	0	/	/	5	/	/	/
CCc1cc(CNC(=O)CC2C(=O)NCCN2Cc2c(F)cccc2Cl)on1 (configuration not stated)	-5	0	2	-9	1	-1	/	/
O=c1c(O)c(-c2cc(O)c(O)c(O)c2)oc2cc(O)cc(O)c12	9	1.5*	0	-17	1	15	0.12	i
Cc1ccc(S(=O)(=O)c2nnn(-c3cccc(F)c3)c2N)cc1	3	1.5*	-4	-13	-2	3	-0.014	i
O=[N+]([O-])c1ccc2nc(NS(=O)(=O)c3ccccc3[N+](=O)[O-])sc2c1	2	2.4*	-10	2	2	-1	-0.44	i
CCCNC(=O)N1C[C@H](O)COC[C@@H]2O[C@@H](CC(=O)OC)CC[C@H]21	/	0	1	/	0	/	/	/
C[C@H]1CN([C@@H](C)CO)C(=O)CCCn2cc(nn2)CO[C@@H]1CN(C)Cc1cccc(C(=O)O)c1	/	1.3*	0	/	-1	/	-0.018	i
Brc1ccccc1/C=N/Nc1ccccn1	-5	2.2*	-1	5	-2	-2	0.2	i
C/C=C/c1ccc([C@@H]2[C@H](CO)N(C(=O)CC)[C@H]2CNC(=O)C2CC2)cc1	/	0	4	/	2	/	/	/
COc1nc(-c2ccc(Cl)cc2)nnc1C	-4	1.4*	/	-9	0	0	-0.009	i
O=C(O)c1cccc(-n2cc(-c3cccc(C(F)(F)F)c3)cn2)c1	-4	1.6*	/	-1	-8	0	0.17	i
O=C(Nc1ccc(S(=O)(=O)N2CCOCC2)cc1)c1ccc(F)cc1	-6	1.4*	9	-17	-6	-1	/	i	FGF22 TSA DP=0
CCNC(=O)Nc1ccc2c(c1)C(=O)N(C)[C@H]1CC[C@H](CC(=O)NCc3ccc(F)cc3)O[C@H]1CO2	/	28*	0	/	-7	/	-0.024	i
CC1=C(C(=O)N(C)C)CC(CC(=O)NC2CC2)C(=O)N1Cc1ccccc1 (configuration not stated)	/	0	3	/	-1	/	/	/
Cc1noc(C)c1S(=O)(=O)Nc1ccc2c(c1)CC(=O)N([C@@H](C)CO)C[C@@H](C)[C@@H](CN(C)Cc1ccc(Cl)c(Cl)c1)O2	/	1.5*	-1	/	5	/	0.11[42 µM]	i
COc1ccc2o/c(=N\O)c(C(=O)Nc3ccc(C)cc3)cc2c1	13	2.3*	/	-23	0	-1	0.091	i
C[C@H]1CN([C@@H](C)CO)C(=O)c2cc(NC(=O)Nc3ccc(F)cc3)ccc2O[C@@H]1CN(C)S(=O)(=O)c1ccc(Cl)cc1	/	0	-2	/	1	/	/	/
O=C(Nc1nccs1)C1CC(=O)N(c2ccc(F)cc2)C1 (configuration not stated)	2	1.4*	/	-9	-6	0	-0.036	i	FGF22 TSA DP=0
Cc1ccc(S(=O)(=O)N2C[C@H](O)COC[C@H]3O[C@H](CC(=O)NCc4ccc(Cl)c(Cl)c4)CC[C@@H]32)cc1	/	1.4*	-1	/	0	/	0.016[42 µM]	i	FGF22 TSA DP=0
CCC(=O)Nc1ccc2c(c1)C(=O)N(C)C[C@H](OC)[C@@H](C)CN(C(=O)COC)[C@H](C)CO2	/	0	-4	/	/	/	/	/
O=C(COc1cccc(Cl)c1)NCC(c1cccs1)N1CCOCC1 (configuration not stated)	-9	1.6*	4	-9	5	-1	-0.063	i
